Conditions in all cases: primary human HUVEC with PBMC; actives raise or lower the signal
Read-out in test [1]: Monocyte Chemoattractant Protein-1 (MCP1), CCL2 (gene 6347)
Description: BSK_LPS_MCP1: BioMAP Diversity Plus: LPS Assay for Monocyte Chemoattractant Protein-1 (MCP1) Biomarker Activity (AID 2283081).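 For AC50: secreted MCP-1 protein quantified by ELISA in culture supernatant.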 Summed up:
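LPS-stimulated HUVEC/PBMC co-culture; chemical, 24 h; MCP-1 by ELISA; bidirectional fit vs DMSO; cytotoxicity via SRB (0.1% stain, 10% TCA fix, 560 nm) in parallel wells.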

Read-out in test [2]: Tissue Factor, F3 (gene 2152)
The test is described as follows: BSK_LPS_TissueFactor: BioMAP Diversity Plus: LPS Assay for Tissue Factor Biomarker Activity (AID 2283084). The essentials: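 In this co-culture system of umbilical vein endothelium with PBMC, stimulated with LPS, cell-surface CD142 is detected by ELISA at 24 h. Endpoint values derive from bidirectional fitting, DMSO serving as baseline.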

Read-out in test [3]: Tumor necrosis factor (Homo sapiens) (UniProt P01375)
Description: BSK_LPS_TNFa: BioMAP Diversity Plus: LPS Assay for Tumour Necrosis Factor alpha (TNFa) Biomarker Activity (AID 2283085).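 For AC50: TNFa protein level quantified by ELISA in the co-culture.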 Summed up: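 TNFa was quantified by ELISA in LPS-activated co-cultures of human endothelial cells and PBMC, 24 h post-dosing. Both increases and decreases versus DMSO were fitted.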

Read-out in test [4]: Vascular cell adhesion molecule 1 (VCAM1), VCAM1 (gene 7412)
Description: BSK_LPS_VCAM1: BioMAP Diversity Plus: LPS Assay for Vascular cell adhesion molecule 1 (VCAM1) Biomarker Activity (AID 2283086). Summed up:
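VCAM-1 quantified by ELISA in an LPS-activated co-culture of human endothelial cells and peripheral blood mononuclear cells, read 24 h post-treatment. Fitted in both directions versus DMSO; parallel SRB staining flags overt cytotoxicity.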

Read-out in a further test: CD38, CD38 (gene 952)
The test is described as follows: BSK_SAg_CD38: BioMAP Diversity Plus: SAg Assay for CD38 Biomarker Activity (AID 2283087). Summed up:
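CD38 quantified by ELISA (fluorescence) in a superantigen-activated endothelial cell–PBMC co-culture at 24 h post-dose. Activity fitted in both directions relative to DMSO; parallel SRB and Alamar Blue cytotoxicity read-outs.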

Read-out in another test: CD40, CD40 (gene 958)
Description: BSK_SAg_CD40: BioMAP Diversity Plus: SAg Assay for CD40 Biomarker Activity (AID 2283088). Summed up:
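Fluorescence ELISA read-out of CD40 from umbilical vein endothelium plus peripheral blood mononuclear cells, sampled 24 h after dosing. Values come from bidirectional curve fitting with DMSO as baseline.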

Read-out in another test: CD69, CD69 (gene 969)
Description: BSK_SAg_CD69: BioMAP Diversity Plus: SAg Assay for CD69 Biomarker Activity (AID 2283089).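 For AC50: cell surface CD69 protein quantified by ELISA with fluorescence detection.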 The essentials:
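HUVEC co-cultured with PBMC were dosed with chemical, and CD69 was measured by ELISA with fluorescence read-out 24 h later. Bidirectional curve fitting used DMSO as negative control and activity baseline.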

Read-out in test [5]: Monocyte Chemoattractant Protein-1 (MCP1), CCL2 (gene 6347)
The test is described as follows: BSK_SAg_MCP1: BioMAP Diversity Plus: SAg Assay for Monocyte Chemoattractant Protein-1 (MCP1) Biomarker Activity (AID 2283090). Summed up:
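Values derive from bidirectional fitting of ELISA-measured MCP1 against DMSO controls. Readings were taken 24 h after dosing human vascular endothelial cells co-cultured with peripheral blood mononuclear cells under superantigen stimulation.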

Each structure is given as a SMILES string. Several values for one entry are separate records, joined by “and”; a condition that tells them apart may be missing. Equal values may be shown once. Activity calls are given as the source filed them. Rule for the calls: active = hit-call score of the fitted dose curve at least 0.9, where 1 is the maximum; inactive = score below 0.9.

Chain of Tumor necrosis factor (Homo sapiens) (P01375 whole entry, looked up): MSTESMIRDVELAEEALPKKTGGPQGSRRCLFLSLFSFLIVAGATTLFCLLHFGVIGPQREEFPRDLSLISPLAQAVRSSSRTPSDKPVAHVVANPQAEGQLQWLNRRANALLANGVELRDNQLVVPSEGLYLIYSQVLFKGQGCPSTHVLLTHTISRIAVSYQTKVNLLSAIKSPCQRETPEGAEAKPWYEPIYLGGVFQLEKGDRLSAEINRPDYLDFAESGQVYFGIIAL

Take `C#C[C@]1(O)CC[C@H]2[C@@H]3CCC4=Cc5oncc5C[C@]4(C)[C@H]3CC[C@@]21C`: the outcome in test [1] is “inactive”; in test [2], “inactive”; in test [3], “inactive”; in test [4] it was “inactive”; in the test with CD38, CD38 (gene 952), “inactive”; with CD40, CD40 (gene 958) it was “inactive”. Moreover, the outcome with CD69, CD69 (gene 969) was inactive.

With `O=C1CCCCCCCCCCCCCCO1`, the outcome in test [1] was “inactive”; in test [2], “inactive”; in test [3], “inactive”; with CD38, CD38 (gene 952), “inactive”; with CD40, CD40 (gene 958), “inactive”. For the same molecule, the AC50 (as a rule, the midpoint of the concentration-response curve, whichever way the signal moves) in test [4] is 23.5 µM (active); with CD69, CD69 (gene 969), 20 µM (active).

As for `CC[Si](OC(C)=O)(OC(C)=O)OC(C)=O`, the outcome was “inactive” in test [1]; “inactive” in test [2]; “inactive” in test [3]; “inactive” in test [4]; “inactive” with CD38, CD38 (gene 952); “inactive” in the test with CD40, CD40 (gene 958). For the same molecule, the outcome with CD69, CD69 (gene 969) was inactive.

As for `O=C(O)c1cn(-c2ccc(F)cc2)c2cc(N3CCNCC3)c(F)cc2c1=O`, the outcome in test [1] was “inactive”; in test [2], “inactive”; in test [3], “inactive”; in test [4], “inactive”; with CD38, CD38 (gene 952) it was “inactive”; with CD40, CD40 (gene 958), “inactive”. In addition, in the test with CD69, CD69 (gene 969), the outcome was inactive.

For the molecule `O=C(O)c1cn(C2CC2)c2cc(N3CCNCC3)c(F)cc2c1=O`, the outcome in test [1] was “inactive”; in test [2], “inactive”; in test [3] it was “inactive”; in test [4] it was “inactive”; with CD38, CD38 (gene 952) it was “inactive”; in the test with CD40, CD40 (gene 958), “inactive”. In addition, in the test with CD69, CD69 (gene 969), the outcome was inactive.

As to `c1ccc2c(c1)c1cccc3ccc4cccc2c4c31`, the outcome is “inactive” in test [1]; “inactive” in test [3]; “inactive” in test [4]; “inactive” with CD38, CD38 (gene 952); “inactive” in the test with CD40, CD40 (gene 958); “inactive” with CD69, CD69 (gene 969). The outcome in test [5] was inactive. The AC50 in test [2] is 369 nM (active).

Regarding `CCCCCCCCCC=O`, the outcome is “inactive” in test [1]; “inactive” in test [2]; “inactive” in test [3]; “inactive” in test [4]; “inactive” with CD40, CD40 (gene 958). Also, the AC50 in the test with CD38, CD38 (gene 952) was 29.3 µM (active); with CD69, CD69 (gene 969), 29.9 µM (active).

Take `COC(=O)c1ccc(C)cc1`: the outcome is “inactive” in test [1]; “inactive” in test [2]; “inactive” in test [3]; “inactive” in test [4]; “inactive” in the test with CD38, CD38 (gene 952); “inactive” in the test with CD40, CD40 (gene 958). The result in the test with CD69, CD69 (gene 969) was inactive.

`CC1COc2ccccc2N1C(=O)C(Cl)Cl` (configuration not stated): the AC50 in test [1] was 5.75 µM (active); in test [3], 4.9 µM (active); in test [4], 9.65 µM (active); in the test with CD38, CD38 (gene 952) it was 10.4 µM (active); with CD40, CD40 (gene 958) it was 7.65 µM (active); in the test with CD69, CD69 (gene 969) it was 5.91 µM (active). The result in test [2] and in test [5] was inactive.

On to `Cc1cc(C2(c3cc(C)c(O)cc3C)OS(=O)(=O)c3ccccc32)c(C)cc1O`, for which the outcome in test [1] is “inactive”; in test [2], “inactive”; in test [3], “inactive”; in test [4] it was “inactive”; with CD38, CD38 (gene 952), “inactive”; with CD40, CD40 (gene 958), “inactive”. Moreover, the outcome in the test with CD69, CD69 (gene 969) was inactive.

Turning to `CCCCC(CC)COCCC#N` (configuration not stated), the AC50 in test [1] is 0.016 µM (active). Besides, the outcome in test [2] is “inactive”; in test [3] it was “inactive”; in test [4], “inactive”; in the test with CD38, CD38 (gene 952), “inactive”; in the test with CD40, CD40 (gene 958), “inactive”; with CD69, CD69 (gene 969), “inactive”.

`O=C(O)c1ccc([N+](=O)[O-])cc1`: the outcome is “inactive” in test [1]; “inactive” in test [2]; “inactive” in test [3]; “inactive” in test [4]; “inactive” with CD38, CD38 (gene 952); “inactive” in the test with CD40, CD40 (gene 958). Moreover, the outcome in the test with CD69, CD69 (gene 969) was “inactive”; in test [5], “inactive”.

Take `CC(=O)[C@H]1CC[C@H]2[C@@H]3CC=C4C[C@@H](O)CC[C@]4(C)[C@H]3CC[C@]12C`: the outcome is “inactive” in test [1]; “inactive” in test [3]; “inactive” in test [4]; “inactive” with CD38, CD38 (gene 952); “inactive” in the test with CD40, CD40 (gene 958); “inactive” in the test with CD69, CD69 (gene 969). For the same molecule, in test [2], the half-maximal activity concentration (AC50) is 9.59 µM (active) and 11.8 µM (active).

`CCCCC(CC)COC(=O)/C=C\C(=O)OCC(CC)CCCC` (configuration not stated): the outcome in test [1] was “inactive”; in test [2] it was “inactive”; in test [3] it was “inactive”; with CD38, CD38 (gene 952), “inactive”; in the test with CD40, CD40 (gene 958), “inactive”; with CD69, CD69 (gene 969) it was “inactive”. Besides, the outcome in test [5] was inactive. In test [4], the AC50 was 11.9 µM (active).

Values taken from PubChem BioAssay (EPA / NIEHS).
